An excerpt weighted towards active compounds, which were near 4.6% of everything screened.
KKLEB tox: counter-screen for CF NF-kB inhibitors: cytotoxicity; KKLEB CF airway cells viability, ATPlite luminescence, overnight; active compounds read low; cells stimulated with P. aeruginosa culture filtrate; activity change (cytotoxicity), % at 5 µM; hit rate 0.36% among 360,000;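 active means corrected activity change at or below -50% at 5 µM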
CF NFkB block: blocks PAF-induced NF-kB reporter in cystic fibrosis cells; KKLEB NF-kB-GFP reporter, GFP fluorescence overnight; inhibition, % at 5 µM; hit rate 0.86% among 360,000; AID 588850;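 active means at least 50% inhibition at 5 µM, scaled per plate between neutral and stimulator controls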;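 further: PAF is a Pseudomonas aeruginosa culture filtrate used as stimulus; plate controls were PAF-stimulated DMSO wells for no effect and unstimulated DMSO wells for full effect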
ABHD5-PLIN5 inh: blocks binding of human ABHD5 to perilipin-5. Q00G26+Q8WTS1. Split G. princeps luciferase complementation, luminescence, 4 h. inhibition, % at 4 µM. hit rate 0.78% among 360,000. AID 602281;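 active means inhibition above the mean inhibition across every tested compound plus 3 SD, cut at about 22% in these data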;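 further: 0% = DMSO only wells and the 100% control is not disclosed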
Target sequence (Q00G26 whole entry, looked up): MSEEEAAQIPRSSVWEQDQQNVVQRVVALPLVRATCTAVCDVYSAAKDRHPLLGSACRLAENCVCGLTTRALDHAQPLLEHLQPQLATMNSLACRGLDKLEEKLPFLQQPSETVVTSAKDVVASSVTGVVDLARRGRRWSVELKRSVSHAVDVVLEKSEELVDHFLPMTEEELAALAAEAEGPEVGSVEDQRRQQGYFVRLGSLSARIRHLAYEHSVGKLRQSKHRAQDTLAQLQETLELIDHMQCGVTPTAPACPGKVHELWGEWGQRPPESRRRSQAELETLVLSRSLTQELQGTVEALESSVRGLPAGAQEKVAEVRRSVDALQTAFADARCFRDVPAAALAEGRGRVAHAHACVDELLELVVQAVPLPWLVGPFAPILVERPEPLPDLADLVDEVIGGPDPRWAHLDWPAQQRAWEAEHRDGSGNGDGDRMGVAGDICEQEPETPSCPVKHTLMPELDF
Target sequence (Q8WTS1 whole entry, looked up): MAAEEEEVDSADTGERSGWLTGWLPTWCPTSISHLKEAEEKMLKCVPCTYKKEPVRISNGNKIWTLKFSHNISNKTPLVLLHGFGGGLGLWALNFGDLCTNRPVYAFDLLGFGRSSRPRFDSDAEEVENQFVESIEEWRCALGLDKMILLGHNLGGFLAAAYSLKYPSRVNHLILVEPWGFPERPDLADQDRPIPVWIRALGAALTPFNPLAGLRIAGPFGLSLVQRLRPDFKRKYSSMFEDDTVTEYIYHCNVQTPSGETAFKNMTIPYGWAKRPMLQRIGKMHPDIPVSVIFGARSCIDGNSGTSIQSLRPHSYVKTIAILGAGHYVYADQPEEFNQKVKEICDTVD
HIF-2a inh: blocks HIF-2a reporter activity; hit rate 0.72% among 360,000; 786-0 RCC cells HIF-2a reporter, luciferase luminescence, overnight; inhibition, % at 18.8 µM;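 active means inhibition of the luminescence signal of 40% or more relative to plate controls, in a single-dose primary screen at 18.75 µM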
Mdm2 MdmX PPI: inhibitors of human Mdm2/MdmX interaction | SaOS-2 split-luciferase Mdm2/MdmX complementation, luminescence | inhibition, % at 8 µM | hit rate 3% among 330,000 | AID 485346;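 active means inhibition of at least 50% at 8 µM in the primary screen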
Peg3 prom inh: reduces Peg3 promoter-driven luciferase expression in HeLa | hit rate 1.7% among 360,000 | HeLa PEG-Prom luciferase reporter, luminescence, overnight | inhibition, % at 20 µM | AID 588405;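 active means inhibition of at least 50% at 20 µM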
Mdm2-MdmX conf: human Mdm2/MdmX binding inhibition, confirmed; AID 489028; hit rate 55% among 10,000; luminescent assay; shares compounds with Mdm2 MdmX PPI; inhibition, % at 8 µM; in the data active means inhibition above about 40%
Full FLuc ctr: full-length luciferase inhibition in Mdm2/MdmX counter-screen. shares compounds with Mdm2 MdmX PPI. SaOS-2 full-length luciferase counterscreen, luminescence. inhibition, % at 8 µM. hit rate 77% among 6,200. AID 504607;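 active means mean inhibition at 8 µM reaching about 37%, which flags the compound as non-specific, limit read from the data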;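 further: p53-null SaOS-2 cells with luciferase driven by a doxycycline-inducible promoter; compound on cells about two nights before reading with doxycycline added after day one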
Active calls of the source: *; . = no result shown.

SMILES	KKLEB tox	CF NFkB block	ABHD5-PLIN5 inh	HIF-2a inh	Mdm2 MdmX PPI	Peg3 prom inh	Mdm2-MdmX conf	Full FLuc ctr
S=C(NCCc1ccccc1)N1Cc2ccccc2-n2nncc2C1	-4	7	10	1	.	14	.	.
COc1ccc(C2=CC(c3ccc(OC)c(OC)c3)c3c(c4ccccc4oc3=O)O2)cc1OC (configuration not stated)	4	2	-3	21	55*	27	65*	66*
C[C@]12CC[C@@H](O)CC1=CCC1C2CC[C@]2(C)C(=O)[C@H](F)CC12 (some centres not stated)	-15	50	-4	4	19	7	.	.
COC(=O)C1=C(c2ccc(F)cc2OCc2ccccc2)C[C@@H]2CC[C@H]1N2C(=O)NCc1ccccc1	-11	28	-6	19	14	29	.	.
Fc1ccc(C(OCCN2CCCC2)c2ccc(F)cc2)cc1	-11	-14	22	18	-7	-8	.	.
Cc1cccc(-n2c(/C=C/c3ccc([N+](=O)[O-])o3)nc3ccccc3c2=O)c1	12	-6	2	20	94*	86*	57*	42*
CCCCn1nnnc1C(CC)N1CCC2(CC1)C(=O)NCN2c1ccccc1 (configuration not stated)	13	-14	0	2	.	3	.	.
Cc1ccc(Oc2cc(NN3CCCCC3)c([N+](=O)[O-])cc2[N+](=O)[O-])c([N+](=O)[O-])c1	-27	22	4	17	51*	19	28	.
CC12CCC(O)CC1CCC1C2CCC2(C)C(C(=O)CO)CCC12 (configuration not stated)	-13	24	2	8	.	18	.	.
C[C@]12CCC3C(CC[C@H]4C[C@@H](O)CC[C@]34C)C1C/C(=N/O)[C@@H]2O (some centres not stated)	5	14	11	16	23	16	.	.
Oc1ccccc1C1NCc2ccccc2-n2cccc21 (configuration not stated)	-7	0	-1	14	15	12	.	.
CCCCCc1nc2c(c(=O)c3ccccc3n2C)c(=O)n1C1CCCCCC1	-23	44	-1	-3	69*	72*	35	.
O=C1Nc2cc(C(=O)N3CCC4(CC3)OCCO4)ccc2S/C1=C\c1ccccc1	20	4	-3	-7	61*	22	50*	66*
CC(=O)[C@H]1CCC2C3CC[C@H]4C[C@@H](O)CC[C@]4(C)C3CC[C@@]21C (some centres not stated)	-2	4	-2	3	19	30	.	.
C[C@]12CC[C@@H](O)CC1=CC(=O)C1C2CC[C@]2(C)C(=O)[C@H](O)CC12 (some centres not stated)	19	-26	-4	7	.	6	.	.
O=C(/C=C/c1ccc(F)cc1)NC(=S)N1C[C@H]2C[C@H](C1)c1cccc(=O)n1C2	4	-29	3	-1	4	-3	.	.
FC(F)(F)c1ccc2c(c1)N(CCCN1CCN(CCCl)CC1)c1ccccc1S2	-14	18	21	19	61*	45	23	.
O=c1c2ccccc2nc(/C=C/c2ccccc2)n1-c1ccccc1O	-4	-5	0	0	53*	8	24	.
COP(=S)(OC)c1c(C)nn(CCC#N)c1NC(=O)c1ccc(Cl)cc1	1	-3	0	8	6	8	.	.
O=C1NCN(c2ccccc2)C12CCN(C(c1ccccc1)c1nnnn1C1CCCC1)CC2 (configuration not stated)	-6	2	7	15	.	10	.	.
CC(C)CC1(CCc2ccccc2)C(=O)NC(=O)NC1=O	-7	-2	1	3	.	-4	.	.
C=C1C(O)[C@@H]2O[C@]3(CC[C@H](/C=C/C(C)[C@@H]4CC(C)=CC5(O[C@H](C[C@@](C)(O)C(=O)O)CCC5O)O4)O3)CC[C@H]2O[C@@H]1C(O)CC(C)[C@H]1OC2(CCCCO2)CCC1C (some centres not stated)	.	.	.	.	98*	.	100*	0
COc1ccc2c3c1OC1C(=O)CC[C@@]4(O)[C@@H](C2)N(C)CC[C@]314 (some centres not stated)	-5	32	19	-2	67*	50*	53*	21
C[C@@H]1CC[C@@]2(NC1)O[C@H]1C[C@H]3[C@@H]4CC=C5C[C@@H](O)CC[C@]5(C)[C@H]4CC[C@]3(C)[C@H]1[C@@H]2C	-14	8	-2	10	58*	-10	10	.
Cc1ccccc1-c1ccc2c(c1)C1c3c(-c4ccccc4)nnn3-c3ccccc3C(=O)N1CC2 (configuration not stated)	0	-18	2	-8	.	-6	.	.
SMILES	KKLEB tox	CF NFkB block	ABHD5-PLIN5 inh	HIF-2a inh	Mdm2 MdmX PPI	Peg3 prom inh	Mdm2-MdmX conf	Full FLuc ctr
CCC(C)C1NC(=O)C2CCCN2C(=O)C(CC(C)C)OC(=O)CCNC(=O)C(C)N(C)C(=O)C(C(C)C)N(C)C1=O (configuration not stated)	-13	24	-5	-4	.	27	.	.
CC12CCC3C(CC=C4CC(O)CCC43C)C1C/C(=C\c1cccc(F)c1)C2=O (configuration not stated)	-15	39	1	6	60*	-57	20	.
COC(=O)C1=C(c2ccc(F)cc2F)C[C@@H]2CC[C@H]1N2C(=O)NCCOc1ccccc1	-7	12	0	5	7	2	.	.
COc1cccc(NP(=O)(Oc2ccccc2)Oc2ccccc2)c1	-10	26	-3	21	58*	38	53*	37*
Cc1cc(C)c(C)c(C(O)(C(=O)O)c2ccccc2)c1 (configuration not stated)	5	2	-1	10	.	8	.	.
CC/C(=C\C=C\[C@@H]1C=C[C@@H]2CCC[C@H]2[C@@H]1C(=O)c1ccc[nH]1)[C@@H]1O[C@@H]([C@@H](C)C(=O)O)CC[C@@H]1C	.	.	.	.	84*	.	74*	37*
Cc1ncc2n1-c1ccc(Cl)cc1C(c1ccccc1F)=NC2	-5	-27	10	-22	51*	-17	14	.
Cc1cccc(C)c1-n1nnnc1C(c1ccccc1)N1CCC2(CC1)C(=O)NCN2c1ccccc1 (configuration not stated)	-46	40	-3	-8	.	46	.	.
O=C1NCN(c2ccccc2)C12CCN(C(c1ccnc3ccccc13)c1nnnn1Cc1ccccc1)CC2 (configuration not stated)	-9	12	1	20	.	18	.	.
Cc1ccc(C(O)(c2ccc(C)c(C)c2)C2CN3CCC2CC3)cc1C (configuration not stated)	-14	9	5	18	61*	98*	44*	74*
Cn1c(NN=O)nc2ccccc21	9	-7	-3	-129	59*	-5	82*	36
CCOC(=O)[C@]12Cc3ccc4ccccc4c3[C@H]1N(Cc1ccccc1)C(=O)c1ccccc12	.	.	-9	15	.	.	.	.

Compound activity deposited in PubChem BioAssay by several laboratories.
